Screening results from PubChem BioAssay.
KB-V1 cytotox – KB-V1 MDR subline cytotoxicity; KB-V1 MDR cells viability, CellTiter-Glo, 72 h; Potency, µM (titrated, usually from 46.1 µM), actives largely listed as cytotoxic; 3.4% of 400,000 active; AID 1347076; further: on the % scale 0 is the no-effect control and ±100 the full control effect; nearly all actives have a fitted effect of over 60% in size
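Drug-selected KB-V1 cells, grown in DMEM lacking phenol red with 10% FBS, receive compound titrations; after three days at 37 degrees C, surviving cell ATP is quantified by CellTiter-Glo luminescence and responses normalized and curve-fitted.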
KB-3-1 cytotox – KB-3-1 parental cell cytotoxicity; KB-3-1 viability, CellTiter-Glo ATP luminescence, 72 h; Potency, µM (doses to about 46.1 µM), usual class: cytotoxic; 1.4% of 400,000 active; AID 1347075; further: on the % scale 0 is the no-effect control and ±100 the full control effect; nearly all actives have a fitted effect of over 60% in size
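Cells are dispensed, compounds pinned in, plates held at 37 °C for 72 h, then CellTiter-Glo is added and luminescence read after 10 minutes. Cell line: parental KB-3-1 in phenol-red-free DMEM, 10% FBS.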
SW480 rereplic – DNA re-replication induction in SW480 cells; SW480 DNA re-replication, Hoechst DNA content imaging, 48 h; Potency, µM (series often up to 46.1 µM), inactives show at the top dose re-replication activation, most hits filed as activators; 1.8% of 340,000 active; further: % of control where 0% means no effect; nearly all actives have a fitted effect of over 55% in size
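Image-based DNA-content assay: after two days of treatment, nuclei were labelled with the DNA dye Hoechst and imaged, and hits were compounds raising the count of nuclei showing high fluorescence intensity.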
ELG1 DNA repair – blocks ELG1-dependent DNA repair in HEK293T cells; HEK293T ELG1-luciferase reporter, luminescence, 16 h; DNA damage induced by 5-fluorouridine; Potency, µM (top dose mostly 46.1 µM), inactives show at the top dose activity change, negative = inhibition, hits mostly inhibitors; 2.3% of 330,000 active; further: on the % scale 0 is the no-effect control and ±100 the full control effect; nearly all actives have a fitted effect of over 55% in size
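Reporter activity after DNA damage by 5-fluorouridine is monitored. Compound-treated cells incubate 16 hr at 37 °C, then ONE-Glo is added for 30 min before luminescence reading.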
MCF10A rereplic – DNA re-replication induction in MCF 10a cells; MCF 10A DNA re-replication, Hoechst nuclear intensity, 48 h; Potency, µM (titrated, usually from 46.1 µM), for the others: at the top dose activity, positive = re-replication, actives largely listed as activators; 2.9% of 350,000 active; AID 624296; further: % of control where 0% means no effect; nearly all actives have a fitted effect of over 50% in size
Active calls of the source: *; ! = not active in a repeat. Only some compounds are listed: those with a hit (about 8.1% of all), similar ones and a draw of the others. The call rests on the fitted dose curve; in most records, active means well fitted curve in the direction sought with a large enough effect; inconclusive means small, poorly fitted or top-dose-only effect, or another doubt; inactive means no such curve, though single readings can be large; an effect the other way counts as inactive or inconclusive. Potency means the concentration at half of the fitted maximal effect.

`CCC(C)(C)NC(=O)C(c1cccc(OC)c1OC)N(C(=O)CCC(=O)Nc1cc(C)on1)c1ccc2c(c1)OCCO2` (configuration not stated) gave KB-V1 cytotox inactive, KB-3-1 cytotox inactive, SW480 rereplic -2.6%, ELG1 DNA repair 6.6% and MCF10A rereplic inconclusive.
For CCc1nc(SCC(=O)N2c3ccccc3Sc3ccccc32)c2ccccc2n1 the results were KB-V1 cytotox 8.2µM*, KB-3-1 cytotox inactive, SW480 rereplic 8.1%, ELG1 DNA repair -23.7% and MCF10A rereplic 4.9%.
Screening COc1ccc(OC)c(S(=O)(=O)NCc2nc3nc(C)cc(C)n3n2)c1 returned KB-V1 cytotox inactive, KB-3-1 cytotox inconclusive, SW480 rereplic 1.2%, ELG1 DNA repair 0.0% and MCF10A rereplic -1.5%.
For O=C(Nc1ccc(Cl)cc1)Nc1ccc2c(c1)N1CCN=C1S2 the results were KB-V1 cytotox inconclusive, KB-3-1 cytotox inactive, SW480 rereplic 9.0%, ELG1 DNA repair 23.1µM* and MCF10A rereplic inconclusive.
O=C(Nc1c2c(nn1-c1ccc(F)cc1)CS(=O)(=O)C2)C12CC3CC(CC(C3)C1)C2 was read as KB-V1 cytotox 23.1µM*, KB-3-1 cytotox inactive, SW480 rereplic 1.5%, ELG1 DNA repair -6.7% and MCF10A rereplic -2.9%.
`COc1cc(C=NNC(=O)c2ccccc2-n2cccc2)ccc1O` gave KB-V1 cytotox inactive, KB-3-1 cytotox inconclusive, SW480 rereplic inconclusive, ELG1 DNA repair -14.2% and MCF10A rereplic inconclusive.
CCCCn1c(NCc2cc(Cl)ccc2O)nc2ccccc21 was read as KB-V1 cytotox 13µM* and KB-3-1 cytotox inconclusive.
For Cc1nnc(NC(=O)c2oc3cc(C)c(C)cc3c2C)s1 the results were ELG1 DNA repair 20.8%.
`COC(=O)c1ccc(C)c(NS(=O)(=O)c2ccc(C)c([N+](=O)[O-])c2)c1` gave KB-V1 cytotox inactive, KB-3-1 cytotox inactive, SW480 rereplic -0.4%, ELG1 DNA repair -0.2% and MCF10A rereplic inconclusive.
For O=S(=O)(Nc1nc2ccccc2nc1Cl)c1ccc2ccccc2c1 the results were KB-V1 cytotox inconclusive, KB-3-1 cytotox inactive, SW480 rereplic 2.5%, ELG1 DNA repair -19.3% and MCF10A rereplic 23.1µM*.
Screening N#C/C(=C\c1ccc(Oc2ccc(C(F)(F)F)cc2[N+](=O)[O-])cc1)c1nc2ccccc2[nH]1 returned KB-V1 cytotox inactive, KB-3-1 cytotox inactive, SW480 rereplic inconclusive, ELG1 DNA repair inconclusive and MCF10A rereplic inconclusive.
Cc1cc(CNC(=O)c2cccc([N+](=O)[O-])c2C)c2ccccc2n1 was read as KB-V1 cytotox 5.8µM*, KB-3-1 cytotox inactive, SW480 rereplic 13.2%, ELG1 DNA repair inconclusive and MCF10A rereplic -2.1%.
`CCC(C)(C)NC(=O)CN(Cc1ccc2c(c1)OCO2)C(=O)CCC(=O)Nc1ccccn1` gave KB-V1 cytotox inactive, KB-3-1 cytotox inactive, SW480 rereplic -2.7%, ELG1 DNA repair -24.5% and MCF10A rereplic -2.0%.
`Cc1ccc(-c2nc(S(=O)(=O)c3ccc(C)cc3)c(N(C)C)o2)cc1` gave KB-V1 cytotox inconclusive, KB-3-1 cytotox inactive, SW480 rereplic 0.5%, ELG1 DNA repair -2.2% and MCF10A rereplic -0.5%.
Screening CC(=O)N1CCN(C(=O)CCc2nc3ccccc3c(=O)[nH]2)CC1 returned KB-V1 cytotox inactive, KB-3-1 cytotox inactive, SW480 rereplic -14.2%, ELG1 DNA repair -0.2% and MCF10A rereplic -3.2%.
`COc1ccc(Nc2c3c(nc4ccccc24)CCC3)cc1` gave KB-V1 cytotox 20.6µM*, KB-3-1 cytotox inconclusive, SW480 rereplic 7.7%, ELG1 DNA repair -27.1% and MCF10A rereplic 1.4%.
For O=C(c1cccc([N+](=O)[O-])c1)c1ccc2c(c1)C(=O)NC2=O the results were KB-V1 cytotox inactive, KB-3-1 cytotox inactive, SW480 rereplic -131.0%, ELG1 DNA repair 9.6% and MCF10A rereplic 18.5%.
Screening CCc1cccc(CC)c1NC(=O)c1c(C)oc2ccc(O)c(CN3CCCC3)c12 returned KB-V1 cytotox inconclusive and KB-3-1 cytotox inactive.
Cc1ccc(S(=O)(=O)Nc2ccc(C(OC(=O)c3ccccc3[N+](=O)[O-])(C(F)(F)F)C(F)(F)F)cc2)cc1 was read as KB-V1 cytotox 3.66µM*, KB-3-1 cytotox inconclusive, SW480 rereplic inconclusive, ELG1 DNA repair inconclusive and MCF10A rereplic inconclusive.
Screening C[C@H]1CN([C@@H](C)CO)C(=O)c2cc(Br)cnc2O[C@@H]1CN(C)S(C)(=O)=O returned KB-V1 cytotox inactive and KB-3-1 cytotox inactive.
For CC1=C(C#N)C(c2cccnc2)C2=C(CC(c3ccc(Cl)cc3)CC2=O)N1 (configuration not stated) the results were KB-V1 cytotox inactive, KB-3-1 cytotox inactive, SW480 rereplic 7.31µM*, ELG1 DNA repair -15.6% and MCF10A rereplic 3.5%.
OC1CCN(c2cc(-c3ccccc3)nc3cc(-c4ccc(F)cc4)nn23)CC1 was read as KB-V1 cytotox inactive, KB-3-1 cytotox inactive, SW480 rereplic 0.7%, ELG1 DNA repair 13µM* and MCF10A rereplic 15.6%.
Screening COCC(C)n1c(-c2ccc3c(c2)NC(=O)CO3)csc1=Nc1ccc(OC(F)F)cc1 (configuration not stated) returned KB-V1 cytotox inconclusive, KB-3-1 cytotox 9.2µM*!, SW480 rereplic inconclusive, ELG1 DNA repair inconclusive and MCF10A rereplic 3.26µM*.
Screening O=C(OC(c1ccc(NS(=O)(=O)c2ccccc2)cc1)(C(F)(F)F)C(F)(F)F)c1ccccc1 returned KB-V1 cytotox inactive, KB-3-1 cytotox inconclusive, SW480 rereplic inconclusive, ELG1 DNA repair -21.4% and MCF10A rereplic 18.4µM*.
Screening N#Cc1c(-c2ccccc2)nc(SCC(=O)N(c2ccccc2)c2ccccc2)[nH]c1=O returned KB-V1 cytotox inactive, KB-3-1 cytotox inactive, SW480 rereplic -0.3%, ELG1 DNA repair 5.5% and MCF10A rereplic 1.3%.
`CN(Cc1ccccc1)S(=O)(=O)c1cccc2cccnc12` gave KB-V1 cytotox 20.6µM*, KB-3-1 cytotox inactive, SW480 rereplic -22.5%, ELG1 DNA repair -13.5% and MCF10A rereplic 0.2%.
For CC#CC[N+](C)(C)CC(=O)c1ccccc1 the results were KB-V1 cytotox inactive, KB-3-1 cytotox inactive, SW480 rereplic -14.2%, ELG1 DNA repair 12.3% and MCF10A rereplic -3.9%.
Cc1ccc(C)c(N2CCN(C(=O)c3ccc4nsnc4c3)CC2)c1 was read as KB-V1 cytotox 8.2µM*, KB-3-1 cytotox 11.6µM*, SW480 rereplic 20.6µM*, ELG1 DNA repair inconclusive and MCF10A rereplic inconclusive.
`CCCCn1c(SCc2nc3ccccc3s2)nc2ccccc2c1=O` gave KB-V1 cytotox inconclusive, KB-3-1 cytotox 23.1µM*, SW480 rereplic -4.5%, ELG1 DNA repair -13.1% and MCF10A rereplic inconclusive.
C[C@@H]1CN([C@@H](C)CO)C(=O)c2cc(NC(=O)Nc3ccc4c(c3)OCO4)ccc2O[C@H]1CN(C)S(=O)(=O)c1ccc(F)cc1 was read as KB-V1 cytotox inactive, KB-3-1 cytotox inactive, SW480 rereplic inconclusive, ELG1 DNA repair 25.9µM* and MCF10A rereplic -38.8%.
